Bead autofluor = flagged as autofluorescent in microsphere protease counterscreen; actives 3.1% (n = 360,000); fluorescence intensity (no concentration beside the values); AID 624483; compound autofluorescence counterscreen, microsphere flow cytometry; stronger effect = higher value; in the data active = fluorescence intensity above about 16000; inconclusive = no clear call, values can overlap the other calls
BoNT-A LC inh2 = inhibitors of Botulinum neurotoxin A light chain protease. multiplex microsphere protease substrate cleavage, flow cytometry. actives 0.17% (n = 360,000). AID 588499. inhibition, % at 10 µM; also: plate controls were buffer without enzyme for full effect and enzyme alone for no effect
Mtb FBA inh = inhibits M. tuberculosis FBA enzyme; P9WQA3; purified M. tuberculosis FBA, fluorescence read-out; inhibition, % at 1 µM; actives 2.3% (n = 360,000); AID 588726; in the data active = inhibition above about 27%;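 also: 0% = vehicle and 100% = reference inhibitor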
Target sequence (P9WQA3 whole entry, looked up): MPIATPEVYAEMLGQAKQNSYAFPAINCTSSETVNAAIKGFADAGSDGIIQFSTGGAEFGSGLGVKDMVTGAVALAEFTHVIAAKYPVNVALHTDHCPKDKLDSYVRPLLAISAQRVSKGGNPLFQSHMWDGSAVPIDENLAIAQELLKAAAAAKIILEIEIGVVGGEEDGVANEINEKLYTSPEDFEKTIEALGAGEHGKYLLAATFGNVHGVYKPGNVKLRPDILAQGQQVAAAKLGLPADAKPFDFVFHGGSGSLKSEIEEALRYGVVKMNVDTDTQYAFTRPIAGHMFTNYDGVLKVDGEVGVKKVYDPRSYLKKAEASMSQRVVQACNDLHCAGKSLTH
GDH-TPI counter = inhibits GDH-TPI coupling enzymes, artifact for Mtb FBA screen; GDH-TPI coupled enzyme counterscreen, NADH absorbance; inhibition, % at 4.8 µM; actives 1.2% (n = 360,000); AID 588335; in the data active = inhibition above about 30%;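 also: 0% = DMSO wells and 100% = wells lacking the enzyme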
Anthrax LF inh2 = inhibitors of Bacillus anthracis lethal factor protease; P15917; multiplex microsphere protease cleavage assay, LF; inhibition, % at 10 µM; actives 0.12% (n = 360,000); AID 588501; also: plate controls were buffer without enzyme for full effect and enzyme alone for no effect
BoNT F protease = inhibitors of Botulinum neurotoxin F light chain protease. Multiplex microsphere protease cleavage assay, flow cytometry. inhibition, % at 10 µM. AID 588497. actives 0.22% (n = 360,000); in the data active = inhibition above about 35%, passing the limit was not always enough; inconclusive = no clear call, values can overlap the other calls; also: plate controls were buffer without enzyme for full effect and enzyme alone for no effect
Starred values were filed as active, the others as inactive; ? = inconclusive; / = not tested or not shown; + = active, no number. Most compounds without a hit are left out; they make up all but 6.6% or so of the library. Rule as the data show it, unless noted: active = inhibition above about 30%; inconclusive = no clear call, values can overlap the other calls; inactive = below that.

SMILES	Bead autofluor	BoNT-A LC inh2	Mtb FBA inh	GDH-TPI counter	Anthrax LF inh2	BoNT F protease
O=C(C1CC(=O)N(C2CCCC2)C1)N1CCN(c2ccccc2)CC1 (stereo not drawn)	5021	3	-1	1	0	5
CC(=O)N1CCC(C(=O)NCCOc2ccc(C)cc2)CC1	3053	-4	0	4	9	-25
C=CCn1c(-c2ccc(OC)cc2)nc2nc3ccccc3nc21	10588	0	144*	31	2	-6
CCOC(=O)c1cnc(-n2nc(C)cc2C)nc1N(C)C	22817*	0	6	6	-1	2
Cc1ccc(CNCC(O)(c2ccc(F)cc2)c2ccc(F)cc2)cc1	22638*	?	0	21	-8	-13
COc1ccc(-c2nc3ccccc3nc2-c2ccccc2)cc1OC	/	/	-2	31*	/	/
Cc1ccc(CCN2CC(C(=O)NCCCOC(C)C)CC2=O)cc1 (stereo not drawn)	21642*	3	5	-3	-3	4
COC(=O)c1ccc(-c2ccc(/C=N/N3C(=O)C4C5C=CC(C6CC56)C4C3=O)o2)cc1 (stereo not drawn)	2435	7	4	34*	2	17
CSc1ccccc1NC(=O)c1onc(C)c1Cl	6161	-1	0	-11	4	0
COCCCNC(=O)c1c(N)n(/N=C/c2cccs2)c2nc3ccccc3nc12	3390	0	-1	0	4	-6
O=C(N/N=C/c1ccc[nH]1)c1cccnc1	4227	2	0	45*	-2	15
Cc1sc(N2CCN(S(=O)(=O)c3ccc4c(c3)NC(=O)CO4)CC2)nc1-c1ccccc1	5398	0	-1	-8	-3	1
O=C(CCCn1c(SCc2cc(=O)n3ccccc3n2)nc2ccccc2c1=O)NCC1CCCO1 (stereo not drawn)	4470	0	6	33*	-6	-1
Cc1nn(Cc2cccc(C(=O)N3N=C(C(F)F)CC3(O)C(F)F)c2)c(C)c1[N+](=O)[O-] (stereo not drawn)	24863*	-4	5	7	0	-6
CN(Cc1ccccc1)C(=O)CSc1nnc(-c2ccco2)n1-c1ccccc1	19956*	-2	1	-11	-1	0
N#CCCn1cc(C(=O)N2CCOCC2)c(-c2ccc3c(c2)OCCO3)n1	4341	0	2	-7	4	1
C=CCn1c(N)c(C(=O)OC(C)(C)C)c2nc3ccccc3nc21	4088	4	+	22	1	1
O=C(O)c1cccc(Cn2c(Cl)c(/C=N/Nc3ccccc3)sc2=O)c1	4413	-1	2	24	-3	-1
COc1ccc(Cc2nnc(SCC(=O)NCCc3ccccc3)o2)cc1	21339*	?	0	7	-1	-7
CC(C)N(C(=O)CN1C(=O)NC(c2ccccc2)(c2ccccc2)C1=O)C(C)C	3710	-3	-3	-12	13	-28
O=C(Nc1cccc(Cl)c1)OCc1cn(-c2ccc(Cl)cc2)nn1	16617*	-2	2	11	-3	-7
CCOC(=O)c1c(C(C)(C)C)oc2ccc(OCC#N)cc12	3142	0	-1	-1	0	-4
CNC[C@@H]1OCc2ccccc2-c2ccccc2C(=O)N([C@H](C)CO)C[C@@H]1C	3692	0	1	5	0	-2
Cc1c(C(=O)N2CCCC2)sc(NC(=O)c2ccccc2)c1C#N	9518	1	-1	26	-2	-2
NS(=O)(=O)c1ccc(NC(=O)/C=C/c2cccs2)cc1	3838	0	0	72*	4	-8
SMILES	Bead autofluor	BoNT-A LC inh2	Mtb FBA inh	GDH-TPI counter	Anthrax LF inh2	BoNT F protease
Cc1ccc(/C=N/NC(=O)c2nnn(-c3nonc3N)c2-c2ccc3c(c2)OCO3)s1	5319	0	0	47*	-2	4
COc1ccccc1N1CCN(C(=O)CSc2nc3ncnc(N)c3[nH]2)CC1	5596	0	-1	10	4	0
COc1cccc(/C=N/NC(=O)c2c(C)nc3ccc(Br)cn23)c1	4222	-1	2	13	2	-2
CCC(=O)N1c2ccccc2NC2=C(C(=O)CCC2)C1c1ccccc1 (stereo not drawn)	8244	-1	3	24	-3	-9
CCOc1ccc(C2C(C(=O)c3cccs3)=C(O)C(=O)N2CCN2CCOCC2)cc1 (stereo not drawn)	3485	-2	-2	8	-14	-3
COc1ccccc1C1C=C(c2ccccc2)Nc2nnnn21 (stereo not drawn)	20241*	?	-4	-2	2	0
O=C(CSCc1cccc(Br)c1)NC1CC1	2417	-1	0	5	-3	4
Cc1ccc(C(=O)Nc2nc3ccc(S(C)(=O)=O)cc3s2)o1	9882	-1	3	52*	-14	-7
COc1cc2ccc(=O)oc2cc1O	5690	0	+	20	-7	-9
O=C(CC(=O)c1ccccc1)Nc1ccc([N+](=O)[O-])cc1	3414	0	-5	15	-10	-2
S=c1nc(-c2ccccc2)n(CCN2CCOCC2)c2c1CCCC2	11052	0	4	51*	0	-10
CCOC(=O)c1sc(NC(=O)CSc2ccccn2)c(C#N)c1C	9759	-1	2	5	-3	6
Cc1ccc(C2=C/C(=C/c3cccnc3)C(=O)O2)c(C)c1	2467	1	-3	3	-1	0
CN1CCN(NC(=O)c2ccc(Br)s2)CC1	4412	0	-1	-6	-2	-2
CCOCCCNCc1ccc(OCc2ccccc2C)c(OC)c1	5509	0	-1	10	-4	-12
O=C(O)CN(Cc1ccccc1)S(=O)(=O)c1ccc(F)cc1	20545*	-3	4	-12	1	-6
Cc1[nH]n(-c2ccc([N+](=O)[O-])cc2)c(=O)c1C=NCCN1CCN(C(=O)c2ccc(F)cc2)CC1	20052*	?	5	-7	0	-2
O=C(O)c1ccc(N/N=C/c2ccc(OC(=O)c3ccccc3Cl)cc2)cc1	2061	-1	-1	41*	0	-10
Cn1nc(C(C)(C)C)cc1C(=O)N1CCCCC1c1cc(C(=O)Nc2ccccc2Cl)no1 (stereo not drawn)	2892	1	3	9	-4	0
COc1ccc(C(=O)NCCc2nnc(SCC(=O)Nc3ccccc3C(C)C)n2C)cc1	20025*	0	0	-14	-3	0
CC(=O)Nc1cccc(Oc2nc(NCCN(C)C)nc3ccsc23)c1	3886	0	6	-2	-1	1
C(=C\c1nnc(-c2cccs2)o1)/c1ccccc1	6514	0	18	51*	-5	-3
Cc1nnc(SCCC(=O)Nc2nc(-c3ccccc3)ns2)s1	16875*	-2	-2	8	-4	-6
Fc1ccc(-n2c(-c3ccco3)n[nH]c2=S)cc1	3594	-4	1	-11	3	6
COCCNc1nnnc2c1sc1nc(N3CCOCC3)c3c(c12)CC(C)(C)OC3	4294	0	1	8	1	-3
